# Measured values: publication PMC7862700, “An all-to-all approach to the identification of sequence-specific readers for epigenetic DNA modifications on cytosine”
# Key:
# Test in all cases: DAPPL (digital affinity profiling via proximity ligation, sequencing); 10 mM Tris-HCl pH 7.5, 50 mM NaCl, 1 mM DTT, 4% glycerol, room temperature, 30 min; GST-TFs on glutathione beads, 16-mer random dsDNA library, 0.1% formaldehyde crosslink after washing; high values mean tight binding
# FLI1 = biological target: T1, FLI1 (Homo sapiens, UniProt Q01543 1-452); conditions: protein: recombinant; tags: N-terminal GST; dsDNA, one strand shown
# T1 sequence: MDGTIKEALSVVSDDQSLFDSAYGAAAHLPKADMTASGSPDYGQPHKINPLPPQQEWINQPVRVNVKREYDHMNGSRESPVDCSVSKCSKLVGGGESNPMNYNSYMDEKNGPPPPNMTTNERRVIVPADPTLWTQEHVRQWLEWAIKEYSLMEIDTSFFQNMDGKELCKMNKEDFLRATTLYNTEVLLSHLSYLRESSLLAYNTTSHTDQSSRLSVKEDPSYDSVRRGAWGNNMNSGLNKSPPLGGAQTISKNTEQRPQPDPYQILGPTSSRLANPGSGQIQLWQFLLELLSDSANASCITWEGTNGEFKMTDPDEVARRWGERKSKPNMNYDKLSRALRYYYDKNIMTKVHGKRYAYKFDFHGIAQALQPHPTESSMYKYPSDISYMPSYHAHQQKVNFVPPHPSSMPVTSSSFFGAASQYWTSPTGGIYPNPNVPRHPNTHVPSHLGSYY
# Outline: (§1)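 Human transcription factors were made in yeast as GST fusions, captured on glutathione beads and barcoded with DNA. With a tag-only sample included, the pool was incubated with 200 nmole of a random double-stranded 16-mer DNA library in Tris/NaCl/DTT/glycerol buffer at room temperature for 30 min, then crosslinked with 0.1% formaldehyde after washing, ligated by proximity, amplified and sequenced. For binding signal, each hexamer's read frequency for a factor is divided by its frequency for the tag-only sample.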
# ELK1 = biological target: T2, ELK1 (Homo sapiens, UniProt P19419 1-428); conditions: protein: recombinant; tags: N-terminal GST; dsDNA, one strand shown
# T2 sequence: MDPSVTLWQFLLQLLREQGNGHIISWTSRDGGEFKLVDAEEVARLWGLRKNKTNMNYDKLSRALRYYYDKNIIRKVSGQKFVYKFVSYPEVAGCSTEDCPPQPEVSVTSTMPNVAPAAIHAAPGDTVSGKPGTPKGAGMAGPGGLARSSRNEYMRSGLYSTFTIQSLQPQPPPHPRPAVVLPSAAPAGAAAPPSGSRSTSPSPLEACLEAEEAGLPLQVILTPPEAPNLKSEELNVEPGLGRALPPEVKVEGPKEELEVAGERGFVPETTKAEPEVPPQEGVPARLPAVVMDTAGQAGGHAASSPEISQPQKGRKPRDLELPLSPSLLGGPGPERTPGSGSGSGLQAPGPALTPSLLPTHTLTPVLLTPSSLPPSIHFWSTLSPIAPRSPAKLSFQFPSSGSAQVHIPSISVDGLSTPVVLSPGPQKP
# Outline: as §1
# GABPA = biological target: T3, GABPA (Homo sapiens, UniProt Q06546 1-454); conditions: protein: recombinant; tags: N-terminal GST; dsDNA, one strand shown
# T3 sequence: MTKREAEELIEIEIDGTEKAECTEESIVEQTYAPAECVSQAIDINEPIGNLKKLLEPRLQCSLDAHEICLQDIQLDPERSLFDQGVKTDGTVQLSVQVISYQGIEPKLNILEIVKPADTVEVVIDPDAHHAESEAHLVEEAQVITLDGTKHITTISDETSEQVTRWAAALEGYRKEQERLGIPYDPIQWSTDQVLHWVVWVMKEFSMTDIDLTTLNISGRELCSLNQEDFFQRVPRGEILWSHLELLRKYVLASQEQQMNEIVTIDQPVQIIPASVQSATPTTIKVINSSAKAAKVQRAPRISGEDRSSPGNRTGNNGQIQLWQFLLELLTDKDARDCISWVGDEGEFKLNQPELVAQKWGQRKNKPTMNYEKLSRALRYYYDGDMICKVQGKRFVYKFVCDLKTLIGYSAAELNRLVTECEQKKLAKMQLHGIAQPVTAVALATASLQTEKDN
# Outline: as §1
# ERG = biological target: T4, ERG (Homo sapiens, UniProt P11308 1-479); conditions: protein: recombinant; tags: N-terminal GST; dsDNA, one strand shown
# T4 sequence: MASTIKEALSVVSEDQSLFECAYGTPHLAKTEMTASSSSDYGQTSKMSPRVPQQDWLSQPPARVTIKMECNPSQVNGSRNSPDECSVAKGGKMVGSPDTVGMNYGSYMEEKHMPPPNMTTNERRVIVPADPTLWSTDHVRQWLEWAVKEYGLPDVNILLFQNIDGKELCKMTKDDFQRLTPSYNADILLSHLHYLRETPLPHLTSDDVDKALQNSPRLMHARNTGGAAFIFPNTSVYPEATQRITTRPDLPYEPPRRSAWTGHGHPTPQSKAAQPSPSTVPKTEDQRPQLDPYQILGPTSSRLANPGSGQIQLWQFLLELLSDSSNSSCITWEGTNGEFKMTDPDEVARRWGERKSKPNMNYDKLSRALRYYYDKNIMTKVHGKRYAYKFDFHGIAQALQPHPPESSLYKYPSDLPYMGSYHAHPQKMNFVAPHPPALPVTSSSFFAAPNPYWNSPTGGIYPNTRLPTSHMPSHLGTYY
# Outline: as §1
# ELF1 = ELF1 (Homo sapiens, UniProt P32519 1-619); conditions: protein: recombinant; tags: N-terminal GST; dsDNA, one strand shown
# Outline: as §1
# EHF = biological target: T5, EHF (Homo sapiens, UniProt Q9NZC4 1-300); conditions: protein: recombinant; tags: N-terminal GST; dsDNA, one strand shown
# T5 sequence: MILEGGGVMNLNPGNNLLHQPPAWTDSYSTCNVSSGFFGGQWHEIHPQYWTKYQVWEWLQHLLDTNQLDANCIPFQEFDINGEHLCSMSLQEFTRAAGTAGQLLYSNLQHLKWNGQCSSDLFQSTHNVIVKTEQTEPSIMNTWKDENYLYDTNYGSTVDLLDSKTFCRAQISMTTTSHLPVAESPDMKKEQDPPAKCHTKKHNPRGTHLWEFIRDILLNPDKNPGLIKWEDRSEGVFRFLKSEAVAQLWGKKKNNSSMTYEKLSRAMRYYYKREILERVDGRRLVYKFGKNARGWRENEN
# Outline: as §1
# SPI1 = SPI1 (Homo sapiens, UniProt P17947 1-270); conditions: protein: recombinant; tags: N-terminal GST; dsDNA, one strand shown
# Outline: as §1
# SPIB = SPIB (Homo sapiens, UniProt Q01892 1-262); conditions: protein: recombinant; tags: N-terminal GST; dsDNA, one strand shown
# Outline: as §1
# ELK3 = biological target: T6, ELK3 (Homo sapiens, UniProt P41970 1-407); conditions: protein: recombinant; tags: N-terminal GST; dsDNA, one strand shown
# T6 sequence: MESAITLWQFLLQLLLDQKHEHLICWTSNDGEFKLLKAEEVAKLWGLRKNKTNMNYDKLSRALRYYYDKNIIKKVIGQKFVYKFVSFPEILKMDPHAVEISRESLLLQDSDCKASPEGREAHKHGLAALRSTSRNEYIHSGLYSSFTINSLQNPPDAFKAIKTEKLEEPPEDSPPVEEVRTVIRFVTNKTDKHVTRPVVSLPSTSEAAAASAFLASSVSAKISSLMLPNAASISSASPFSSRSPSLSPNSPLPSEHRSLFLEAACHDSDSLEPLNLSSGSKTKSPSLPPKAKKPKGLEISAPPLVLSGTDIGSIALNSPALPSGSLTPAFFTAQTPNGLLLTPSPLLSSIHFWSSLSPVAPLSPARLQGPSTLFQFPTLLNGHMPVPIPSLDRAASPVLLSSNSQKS
# Outline: as §1
# FEV = biological target: T7, FEV (Homo sapiens, UniProt Q99581 1-238); conditions: protein: recombinant; tags: N-terminal GST; dsDNA, one strand shown
# T7 sequence: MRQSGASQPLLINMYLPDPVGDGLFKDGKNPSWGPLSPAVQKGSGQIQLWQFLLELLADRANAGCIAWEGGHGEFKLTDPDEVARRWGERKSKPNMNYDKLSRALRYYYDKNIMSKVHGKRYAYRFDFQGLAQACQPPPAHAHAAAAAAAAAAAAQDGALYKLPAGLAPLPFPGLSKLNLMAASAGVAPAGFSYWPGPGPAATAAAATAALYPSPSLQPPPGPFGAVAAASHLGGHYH
# Outline: as §1
# ETV5 = ETV5 (Homo sapiens, UniProt P41161 1-510); conditions: protein: recombinant; tags: N-terminal GST; dsDNA, one strand shown
# Outline: as §1
# HSF1 = HSF1 (Homo sapiens, UniProt Q00613 1-529); conditions: protein: recombinant; tags: N-terminal GST; chain copies: 3; dsDNA, one strand shown
# Outline: as §1
# SPIC = biological target: T8, SPIC (Homo sapiens, UniProt Q8N5J4 1-248); conditions: protein: recombinant; tags: N-terminal GST; dsDNA, one strand shown
# T8 sequence: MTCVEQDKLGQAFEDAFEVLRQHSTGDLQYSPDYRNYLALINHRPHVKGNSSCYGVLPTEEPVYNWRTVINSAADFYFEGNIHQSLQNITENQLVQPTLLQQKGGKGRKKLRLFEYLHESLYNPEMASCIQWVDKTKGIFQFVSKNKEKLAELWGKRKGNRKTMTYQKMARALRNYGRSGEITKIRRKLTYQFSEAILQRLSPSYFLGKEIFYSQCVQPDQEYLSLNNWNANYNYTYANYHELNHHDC
# Outline: as §1
# ELF4 = ELF4 (Homo sapiens, UniProt Q99607 1-663); conditions: protein: recombinant; tags: N-terminal GST; dsDNA, one strand shown
# Outline: as §1
# ELK4 = biological target: T9, ELK4 (Homo sapiens, UniProt P28324-2 1-405); conditions: protein: recombinant; tags: N-terminal GST; dsDNA, one strand shown
# T9 sequence: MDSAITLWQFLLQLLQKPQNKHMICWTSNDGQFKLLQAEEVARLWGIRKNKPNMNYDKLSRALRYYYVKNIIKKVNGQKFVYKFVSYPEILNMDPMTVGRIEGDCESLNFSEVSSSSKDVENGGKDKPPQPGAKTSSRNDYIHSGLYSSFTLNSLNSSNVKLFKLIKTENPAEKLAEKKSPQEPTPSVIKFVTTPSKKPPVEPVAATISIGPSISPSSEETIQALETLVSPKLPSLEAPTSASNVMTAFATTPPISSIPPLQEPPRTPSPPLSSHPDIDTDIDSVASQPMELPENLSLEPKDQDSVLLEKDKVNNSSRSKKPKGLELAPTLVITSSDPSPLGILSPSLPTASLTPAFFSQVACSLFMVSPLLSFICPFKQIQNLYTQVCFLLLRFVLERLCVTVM
# Outline: as §1
# ETV2 = biological target: T10, ETV2 (Homo sapiens, UniProt O00321 1-342); conditions: protein: recombinant; tags: N-terminal GST; dsDNA, one strand shown
# T10 sequence: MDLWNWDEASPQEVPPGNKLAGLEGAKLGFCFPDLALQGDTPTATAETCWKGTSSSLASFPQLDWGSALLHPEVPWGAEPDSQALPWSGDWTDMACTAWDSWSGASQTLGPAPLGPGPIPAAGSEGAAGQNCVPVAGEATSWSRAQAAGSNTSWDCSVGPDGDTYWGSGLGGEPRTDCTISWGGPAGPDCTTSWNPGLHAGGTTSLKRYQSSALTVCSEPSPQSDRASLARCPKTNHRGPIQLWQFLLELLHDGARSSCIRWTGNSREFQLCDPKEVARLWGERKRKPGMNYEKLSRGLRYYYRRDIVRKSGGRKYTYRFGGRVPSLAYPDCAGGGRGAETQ
# Outline: as §1
# ELF3 = biological target: T11, ELF3 (Homo sapiens, UniProt P78545 1-371); conditions: protein: recombinant; tags: N-terminal GST; dsDNA, one strand shown
# T11 sequence: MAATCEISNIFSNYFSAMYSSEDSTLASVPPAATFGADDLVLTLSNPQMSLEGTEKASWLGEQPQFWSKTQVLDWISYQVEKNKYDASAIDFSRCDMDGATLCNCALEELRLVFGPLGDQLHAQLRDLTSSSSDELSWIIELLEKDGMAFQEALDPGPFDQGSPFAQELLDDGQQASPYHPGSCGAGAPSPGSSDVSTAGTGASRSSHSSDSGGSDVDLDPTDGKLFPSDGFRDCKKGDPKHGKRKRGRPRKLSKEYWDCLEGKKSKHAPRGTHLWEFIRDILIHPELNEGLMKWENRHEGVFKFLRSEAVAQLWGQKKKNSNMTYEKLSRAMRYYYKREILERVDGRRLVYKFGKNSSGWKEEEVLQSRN
# Outline: as §1
# CRX = CRX (Homo sapiens, UniProt O43186 1-299); conditions: protein: recombinant; tags: N-terminal GST; dsDNA, one strand shown
# Outline: as §1
# ETV1 = ETV1 (Homo sapiens, UniProt P50549 1-477); conditions: protein: recombinant; tags: N-terminal GST; dsDNA, one strand shown
# Outline: as §1
# Sequence of ETV1 (P50549 whole entry): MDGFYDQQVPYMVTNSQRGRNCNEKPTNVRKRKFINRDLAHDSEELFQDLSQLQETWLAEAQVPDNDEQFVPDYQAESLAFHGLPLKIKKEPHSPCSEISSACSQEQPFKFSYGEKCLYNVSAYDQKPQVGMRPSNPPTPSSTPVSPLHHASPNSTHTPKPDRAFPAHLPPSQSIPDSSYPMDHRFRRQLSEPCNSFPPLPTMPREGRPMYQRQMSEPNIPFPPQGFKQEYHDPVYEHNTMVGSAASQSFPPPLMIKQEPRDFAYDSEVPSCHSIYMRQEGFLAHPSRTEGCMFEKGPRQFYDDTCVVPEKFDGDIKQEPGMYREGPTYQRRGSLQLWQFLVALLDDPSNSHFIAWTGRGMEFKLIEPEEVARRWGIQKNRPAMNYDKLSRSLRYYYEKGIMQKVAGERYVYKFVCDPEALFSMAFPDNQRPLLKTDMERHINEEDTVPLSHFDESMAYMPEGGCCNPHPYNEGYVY
# Sequence of ELF4 (Q99607 whole entry): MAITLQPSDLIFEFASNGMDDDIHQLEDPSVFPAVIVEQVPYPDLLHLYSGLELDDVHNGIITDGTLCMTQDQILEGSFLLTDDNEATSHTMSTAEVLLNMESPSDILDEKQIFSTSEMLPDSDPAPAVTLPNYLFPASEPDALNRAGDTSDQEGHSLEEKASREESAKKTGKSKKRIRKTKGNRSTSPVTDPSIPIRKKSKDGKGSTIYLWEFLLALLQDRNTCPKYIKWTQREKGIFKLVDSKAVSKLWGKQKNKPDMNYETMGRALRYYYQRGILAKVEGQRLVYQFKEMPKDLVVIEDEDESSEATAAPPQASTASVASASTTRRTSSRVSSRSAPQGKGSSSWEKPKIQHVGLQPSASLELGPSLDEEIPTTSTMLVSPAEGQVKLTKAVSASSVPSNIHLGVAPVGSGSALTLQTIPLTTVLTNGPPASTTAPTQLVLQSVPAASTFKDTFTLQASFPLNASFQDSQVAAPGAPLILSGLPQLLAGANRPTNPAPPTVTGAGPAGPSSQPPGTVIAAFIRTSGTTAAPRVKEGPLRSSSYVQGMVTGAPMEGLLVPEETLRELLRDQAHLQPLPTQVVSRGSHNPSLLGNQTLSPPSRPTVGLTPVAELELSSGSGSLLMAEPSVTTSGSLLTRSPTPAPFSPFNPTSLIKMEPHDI
# Sequence of HSF1 (Q00613 whole entry): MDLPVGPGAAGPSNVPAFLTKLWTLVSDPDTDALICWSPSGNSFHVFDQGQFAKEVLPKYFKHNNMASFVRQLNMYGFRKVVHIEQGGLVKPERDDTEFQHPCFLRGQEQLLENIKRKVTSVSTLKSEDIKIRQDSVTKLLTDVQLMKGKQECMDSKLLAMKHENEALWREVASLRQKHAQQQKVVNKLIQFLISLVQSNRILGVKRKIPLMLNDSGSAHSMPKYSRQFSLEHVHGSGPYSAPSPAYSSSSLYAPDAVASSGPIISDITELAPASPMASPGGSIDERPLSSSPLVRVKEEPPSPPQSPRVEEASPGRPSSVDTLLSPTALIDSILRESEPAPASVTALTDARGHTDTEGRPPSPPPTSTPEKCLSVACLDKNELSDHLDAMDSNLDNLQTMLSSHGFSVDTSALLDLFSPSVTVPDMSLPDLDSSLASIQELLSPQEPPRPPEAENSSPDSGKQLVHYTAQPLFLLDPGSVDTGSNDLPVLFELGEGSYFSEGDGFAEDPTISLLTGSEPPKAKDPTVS
# Sequence of SPIB (Q01892 whole entry): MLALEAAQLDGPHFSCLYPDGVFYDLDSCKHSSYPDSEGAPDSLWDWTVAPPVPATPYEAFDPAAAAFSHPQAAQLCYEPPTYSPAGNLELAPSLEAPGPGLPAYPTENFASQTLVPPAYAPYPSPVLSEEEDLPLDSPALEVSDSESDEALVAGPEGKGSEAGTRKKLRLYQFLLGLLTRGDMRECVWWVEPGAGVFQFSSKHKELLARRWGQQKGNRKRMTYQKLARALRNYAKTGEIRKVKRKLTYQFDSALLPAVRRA
# Sequence of CRX (O43186 whole entry): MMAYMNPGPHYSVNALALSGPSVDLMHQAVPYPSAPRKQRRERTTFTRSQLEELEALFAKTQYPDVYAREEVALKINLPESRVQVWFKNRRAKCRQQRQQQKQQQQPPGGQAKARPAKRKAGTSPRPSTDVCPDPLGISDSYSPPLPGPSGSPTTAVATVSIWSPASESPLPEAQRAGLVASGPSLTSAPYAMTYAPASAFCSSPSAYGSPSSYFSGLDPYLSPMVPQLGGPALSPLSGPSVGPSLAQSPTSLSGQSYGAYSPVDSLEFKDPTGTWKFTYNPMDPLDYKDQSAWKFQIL
# Sequence of ELF1 (P32519 whole entry): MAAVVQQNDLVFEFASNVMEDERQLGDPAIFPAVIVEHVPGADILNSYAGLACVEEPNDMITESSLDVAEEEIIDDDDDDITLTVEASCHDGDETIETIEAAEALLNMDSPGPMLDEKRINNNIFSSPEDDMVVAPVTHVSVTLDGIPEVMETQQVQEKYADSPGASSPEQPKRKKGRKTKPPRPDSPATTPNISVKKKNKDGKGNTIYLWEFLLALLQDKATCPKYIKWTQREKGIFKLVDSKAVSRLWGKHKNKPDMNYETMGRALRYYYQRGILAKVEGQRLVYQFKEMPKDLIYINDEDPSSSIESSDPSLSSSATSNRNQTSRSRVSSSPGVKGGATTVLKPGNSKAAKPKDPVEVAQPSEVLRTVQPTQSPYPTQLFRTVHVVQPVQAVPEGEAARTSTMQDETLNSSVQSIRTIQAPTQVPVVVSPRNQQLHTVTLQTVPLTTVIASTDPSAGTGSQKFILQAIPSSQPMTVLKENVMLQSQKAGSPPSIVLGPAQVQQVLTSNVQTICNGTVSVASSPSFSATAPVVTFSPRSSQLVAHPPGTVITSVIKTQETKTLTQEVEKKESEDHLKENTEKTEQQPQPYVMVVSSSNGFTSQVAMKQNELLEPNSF
# Sequence of ETV5 (P41161 whole entry): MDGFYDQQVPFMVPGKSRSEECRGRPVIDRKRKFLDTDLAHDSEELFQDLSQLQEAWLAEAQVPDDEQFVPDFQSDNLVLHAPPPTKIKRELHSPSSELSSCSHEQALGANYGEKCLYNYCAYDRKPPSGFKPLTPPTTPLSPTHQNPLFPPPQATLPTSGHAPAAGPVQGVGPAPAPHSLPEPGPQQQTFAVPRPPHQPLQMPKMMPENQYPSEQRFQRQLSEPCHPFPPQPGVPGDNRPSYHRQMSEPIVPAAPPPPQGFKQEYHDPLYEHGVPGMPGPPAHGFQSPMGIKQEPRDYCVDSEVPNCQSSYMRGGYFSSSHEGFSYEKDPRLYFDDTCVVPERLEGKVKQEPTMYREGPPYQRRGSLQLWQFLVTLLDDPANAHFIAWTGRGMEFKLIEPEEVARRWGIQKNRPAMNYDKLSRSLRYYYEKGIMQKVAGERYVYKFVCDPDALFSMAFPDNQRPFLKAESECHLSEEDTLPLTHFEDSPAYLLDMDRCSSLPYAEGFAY
sequence,measurement,setting,value
CGCTTA,binding signal,FLI1,"1.32 fold enrichment (6-mer frequency, TF over GST control)"
same,binding signal,ELK1,"1.26 fold enrichment (6-mer frequency, TF over GST control)"
same,binding signal,GABPA,"1.17 fold enrichment (6-mer frequency, TF over GST control)"
same,binding signal,ERG,"1.15 fold enrichment (6-mer frequency, TF over GST control)"
same,binding signal,ELF1,"1.32 fold enrichment (6-mer frequency, TF over GST control)"
same,binding signal,EHF,"1.18 fold enrichment (6-mer frequency, TF over GST control)"
same,binding signal,SPI1,"1.24 fold enrichment (6-mer frequency, TF over GST control)"
same,binding signal,SPIB,"1.41 fold enrichment (6-mer frequency, TF over GST control)"
same,binding signal,ELK3,"1.15 fold enrichment (6-mer frequency, TF over GST control)"
same,binding signal,FEV,"1.2 fold enrichment (6-mer frequency, TF over GST control)"
same,binding signal,ETV5,"1.29 fold enrichment (6-mer frequency, TF over GST control)"
same,binding signal,HSF1,"1.53 fold enrichment (6-mer frequency, TF over GST control)"
same,binding signal,SPIC,"1.22 fold enrichment (6-mer frequency, TF over GST control)"
same,binding signal,ELF4,"1.29 fold enrichment (6-mer frequency, TF over GST control)"
same,binding signal,ELK4,"1.32 fold enrichment (6-mer frequency, TF over GST control)"
same,binding signal,ETV2,"1.1 fold enrichment (6-mer frequency, TF over GST control)"
same,binding signal,ELF3,"1.29 fold enrichment (6-mer frequency, TF over GST control)"
same,binding signal,CRX,"2.11 fold enrichment (6-mer frequency, TF over GST control)"
same,binding signal,ETV1,"1.24 fold enrichment (6-mer frequency, TF over GST control)"
